# Measured values from PubChem BioAssay AID1851 (National Center for Advancing Translational Sciences (NCATS), 2009).
# About 5,100 (32%) of roughly 16,000 compounds were called active. About 25% were inconclusive and are not listed. Calls come from the whole dose curve; as a rule, active = well fitted curve in the direction sought with a large enough effect; inconclusive = small, poorly fitted or top-dose-only effect, or effect the other way; inactive = no such curve, though single readings can be large or run the other way. The list shows a part of the results.
# Target: Cytochrome P450 3A4 (Homo sapiens) (UniProt P08684)
# Sequence (P08684 whole entry, looked up): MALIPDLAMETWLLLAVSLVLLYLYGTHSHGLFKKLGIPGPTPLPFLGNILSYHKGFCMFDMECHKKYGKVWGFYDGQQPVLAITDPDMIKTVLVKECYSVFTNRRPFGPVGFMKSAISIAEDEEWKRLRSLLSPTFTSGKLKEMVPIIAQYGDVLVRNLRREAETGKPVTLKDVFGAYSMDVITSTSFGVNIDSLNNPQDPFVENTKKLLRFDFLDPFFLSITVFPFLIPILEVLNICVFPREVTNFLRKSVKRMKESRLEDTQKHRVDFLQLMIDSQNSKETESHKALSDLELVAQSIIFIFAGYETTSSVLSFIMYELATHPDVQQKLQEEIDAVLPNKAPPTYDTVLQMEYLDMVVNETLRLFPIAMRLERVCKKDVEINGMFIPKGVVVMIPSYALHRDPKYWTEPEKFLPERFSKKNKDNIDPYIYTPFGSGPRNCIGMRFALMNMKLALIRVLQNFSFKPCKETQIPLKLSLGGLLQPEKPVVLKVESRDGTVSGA
# Assay: Cytochrome panel assay with activity outcomes
# Conditions: recombinant CYP, pro-luciferin dealkylation, luminescence, p450-cyp3a4; series mostly up to 57.1 µM
# % is set by controls: 0 for no effect and ±100 for the full control effect.
Compound,AC50,"activity, negative = inhibition"
C/C(=C/C(=O)NCc1ccccc1)C(=O)O,inactive,–
O=C(c1ccncc1)N1CCC[C@@]2(CCN(c3ccccc3)C2)C1,3.16 µM (active),–
O=C(Nc1cccc(F)c1)N1CCC2(CCNCC2)CC1,inactive,–
CCOc1ccc2[nH]c(=O)c(CN(CCc3ccccc3)C(=O)N3CCCC3)cc2c1,3.55 µM (active),–
O=C(Nc1ncc(Cc2cccc(Cl)c2)s1)C1=NCCN1,inactive,–
COc1ccc(S(N)(=O)=O)cc1C(=O)NCCCN1CCN(c2ccc(C)cc2)CC1,–,1.35% [at 2.29 µM] (inactive)
CN(Cc1ccccc1)C(=O)CC(c1ccccc1)c1cc(Cl)ccc1O (stereo not given),14.1 µM (active),–
CCOc1ccc(-c2cc(CCCC(=O)NCCc3ccc(OC)c(OC)c3OC)no2)cc1,7.08 µM (active),–
CNC(=S)N1CCN(c2ccccc2OC)CC1,10 µM (active),–
Cc1ccc(OCC(=O)NNC(=O)c2cc3ccccc3o2)cc1,inactive,–
COC(=O)Cn1cc(/C=N/NC(=O)c2ccc(C#N)cc2F)c2ccccc21,–,-10.5% [at 2.29 µM] (inactive)
CCC1NC(=S)N(C2CCCCC2)C1=O (stereo not given),inactive,–
O=C(O)[C@H]1CN[C@H](C(=O)O)C1,inactive,–
Cc1noc(C)c1-c1ccc2ncnc(NCc3cccs3)c2c1,10 µM (active),–
Cn1cnnc1SCC(=O)OCN1C(=O)c2ccccc2C1=O,inactive,–
N[C@@H](CSCc1ccccc1)C(=O)O,–,-6.14% [at 11.4 µM] (inactive)
Cc1ccc(S(=O)(=O)Oc2cc(N)c3c(n2)CCC3)cc1,–,-14.1% [at 11.4 µM] (inactive)
O=S(=O)(c1cccc2cnccc12)N1CCNCC1,12.6 µM (active),–
COC(=O)[C@@H]1C[C@H]1[C@@H](NC(=O)Oc1ccc(F)cc1)c1ccccc1,12.6 µM (active),–
CCNC(=S)NNC(=O)CCn1c2ccccc2c2ccccc21,4.47 µM (active),–
CN(C)c1ccc(N=Cc2nc(-c3ccccc3)oc2O)cc1,14.1 µM (active),–
C[N+](C)(N)CCC[N+](C)(C)N,–,-4.61% [at 11.4 µM] (inactive)
Cn1c(=O)n(CC#N)c2ccccc21,–,-1.21% [at 2.29 µM] (inactive)
CCC(=O)Nc1ccc(NC(=O)CSc2nnnn2-c2cccnc2)cc1C,3.55 µM (active),–
Cc1ccc2cc(CCNC(=O)c3ccc(Br)o3)c(=O)[nH]c2c1,14.1 µM (active),–

Compound,AC50,"activity, negative = inhibition"
N[C@@H](CO)C(=O)O,inactive,–
OC[C@@H]1O[C@H](n2cnc3c(/C=C(\O)c4ccccc4)ncnc32)[C@H](O)[C@@H]1O,–,-15.3% [at 11.4 µM] (inactive)
O=C(O)c1sc2cc(C(F)(F)F)cnc2c1-c1ccccc1,inactive,–
O=C(CNC(=O)c1ccccn1)N/N=C/c1ccccc1,–,-5.67% [at 2.29 µM] (inactive)
COCc1cc(=O)[nH]c2cc(NC(=O)C(F)(F)F)c(C)cc12,–,-1.96% [at 11.4 µM] (inactive)
CC1(C)C2([N+](=O)[O-])CN3CC1([N+](=O)[O-])CN(C2)C3c1ccccc1 (stereo not given),–,0.512% [at 2.29 µM] (inactive)
Cc1cc([N+](=O)[O-])nn1Cc1ccccc1F,inactive,–
O=C(CCc1ccccc1)NNC(=S)NC(=O)c1ccccc1,–,7% [at 2.29 µM] (inactive)
O=C(O)C[C@H](Cc1ccccc1Cl)C(=O)O,–,-7.24% [at 11.4 µM] (inactive)
CO[C@@H]1/C=C\O[C@@]2(C)Oc3c(C)c(O)c4c(c3C2=O)C(=N[C@H]2CC[C@H](O)O[C@@H]2C)C=C(NC(=O)/C(C)=C\C(=O)[C@@H]2C[C@@H]2[C@@H](O)[C@H](C)[C@@H](O)[C@H](C)[C@H](OC(C)=O)[C@@H]1C)C4=O,1.26 µM (active),–
CC(CC(=O)O)CC(=O)Nc1ccc(S(N)(=O)=O)cc1 (stereo not given),–,-4.05% [at 2.29 µM] (inactive)
COCCn1c(Cc2ccccc2)nnc1SCc1nc2ccccc2c(=O)[nH]1,3.16 µM (active),–
CCOc1ccc(C(C)=O)cc1N1C(=O)C2C3C=CC(O3)C2C1=O (stereo not given),–,-20.8% [at 11.4 µM] (inactive)
O=C(NCCN1CCCCC1)c1ccc(I)cc1,inactive,–
CCCNC(=O)OC[C@@H]1O[C@H](CCO/N=C(\C)CCN2CCc3nc(CC)c(CC)cc3C2)C=C[C@@H]1Oc1ccc(OC)cc1,3.98 µM (active),–
CCc1cccc(CC)c1NC(=O)CN(CC(=O)O)CC(=O)O,–,-4.16% [at 25.6 µM] (inactive)
CC(C)(C)C(=O)NC(=C(Cl)Cl)P(=O)(O)O,inactive,–
NS(=O)(=O)c1ccc(N=Nc2c(O)c(C(=O)O)cc3ccccc23)cc1,–,-2.48% [at 11.4 µM] (inactive)
CCSc1nc2c(c(=O)[nH]1)C(c1ccncc1)C(C(=O)OC(C)C)=C(C)N2 (stereo not given),1.12 µM (active),–
CC(=O)Nc1c(S(=O)(=O)c2ccccc2)c2nc3ccccc3nc2n1Cc1ccccc1,4.47 µM (active),–
CN(C)[C@@H]1C(=O)C(C(N)=O)=C(O)[C@]2(O)C(=O)C3=C(O)c4c(O)ccc(Cl)c4[C@H](O)[C@H]3C[C@@H]12,inactive,–
Cc1cc(NCc2ccccn2)ccc1Br,12.6 µM (active),–
N/C(=N\OC(=O)Cc1ccc(Cl)cc1)c1cccnc1,0.794 µM (active),–
CCCCN(Cc1ccccc1)C(=O)c1cnc2n(c1=O)CCS2,inactive,–
COc1ccc(C(=O)Nc2cc(OC)cc(OC)c2)cc1,14.1 µM (active),–

Compound,AC50,"activity, negative = inhibition"
CCc1c2c(nc3cccc(C(C)C)c13)-c1cccc(=O)n1C2,15.8 µM (active),–
Cc1cc(N2C(=O)C(O)=C(C(=O)c3ccco3)C2c2ccc(O)cc2)no1 (stereo not given),inactive,–
O=C(c1ccccc1)c1nn(-c2ccccc2)c(=O)cc1C(F)(F)F,inactive,–
Nc1nnc(CC(=O)N/N=C/c2cccc([N+](=O)[O-])c2)s1,28.2 µM (active),–
COc1ccc(C2c3c(ncn(CCN4CCOCC4)c3=N)Oc3ccc4ccccc4c32)cc1OC (stereo not given),3.16 µM (active),–
O=C1c2cccc3c(Cl)ccc(c23)C(=O)N1O,–,-15% [at 11.4 µM] (inactive)
COc1cccc(-c2nccc(NC3CCNCC3)n2)c1,inactive,–
CN1CCN(CCc2ccc(Cl)c(Cl)c2)CC1,inactive,–
CCOc1ccc(NC(=O)CN2CCN(S(=O)(=O)c3ccc(Cl)cc3)CC2)cc1,14.1 µM (active),–
Clc1ccccc1NN(Cc1ccccn1)c1ccccc1Cl,–,-2.68% [at 11.4 µM] (inactive)
Cc1c(Cl)cccc1NC(=O)CCC(=O)NNC(=O)c1ccco1,–,1.8% [at 2.29 µM] (inactive)
COc1ccc(C(Cl)=C(c2ccc(OC)cc2)c2ccc(OC)cc2)cc1,inactive,–
CCOC(=O)CSc1nnc(CNC(=O)c2ccc(OC)cc2)n1C1CCCCC1,2 µM (active),–
CCOC(=O)Nc1ccc(C(=O)Oc2ccccc2)c(O)c1,inactive,–
CNC(=O)[C@@H]1O[C@@H](n2cnc3c(N)ncnc32)[C@@H](O)[C@H]1O,inactive,–
CN(Cc1ccco1)c1ncnc2ccc(-c3cccnc3)cc12,3.98 µM (active),–
CCOC(=O)C1CCCN(C(=O)/C=C/c2cccc([N+](=O)[O-])c2)C1 (stereo not given),–,3.28% [at 2.29 µM] (inactive)
CC1CCN(C(NC(=O)c2ccco2)C(=O)c2ccccc2)CC1 (stereo not given),inactive,–
CN(C)CCN(Cc1cccs1)c1ccccn1,inactive,–
CS(=O)(=O)Nc1cccc(-c2nc(N3CCNCC3)c3ccccc3n2)c1,inactive,–
CCCCNC(=O)C(=O)NC(C)CCc1ccccc1 (stereo not given),inactive,–
Cc1cnc(CNc2cc(-c3ccccc3CN(C)C)ncn2)cn1,inactive,–
CN(Cc1ccco1)c1ncncc1-c1cccc(C#N)c1,7.94 µM (active),–
Cn1c(=O)c2cc(S(=O)(=O)NCCC(=O)NCCc3ccc(Cl)cc3)ccc2n(C)c1=O,12.6 µM (active),–
CC(=O)Nc1ccc(NCN2C(=O)C3C4CCC(C4)C3C2=O)cc1 (stereo not given),inactive,–

Compound,AC50,"activity, negative = inhibition"
CCn1c(COc2ccccc2)nnc1SCC(=O)c1cccc([N+](=O)[O-])c1,12.6 µM (active),–
COC(=O)[C@@H]1[C@@H](O)[C@]2(O)c3ccccc3O[C@]2(c2ccccc2)[C@H]1c1ccccc1,–,-17.3% [at 11.4 µM] (inactive)
COc1ccccc1CNc1nc(-c2c(C)noc2C)nc2ccccc12,10 µM (active),–
COc1ccccc1CNc1cc(-c2cccnc2)ncn1,0.631 µM (active),–
O=C(O)Cn1ccnc1[N+](=O)[O-],–,1.73% [at 11.4 µM] (inactive)
COc1ccccc1-c1cncnc1NCc1cccc(C)c1,0.1 µM (active),–
Cc1nn(Cc2ccccc2Cl)c(C)c1NC(=O)CCCn1nc(C)c([N+](=O)[O-])c1C,2.51 µM (active),–
CCCn1c2c(c(O)c(C(=O)NCc3ccccc3)c1=O)CCCC2,17.8 µM (active),–
O=C1CS/C(=C\[N+](=O)[O-])N1c1ccc(OC(F)(F)F)cc1,inactive,–
O=P(Cc1cc[n+]([O-])cc1)(c1ccccc1)c1ccccc1,14.1 µM (active),–
COc1ccccc1NC(=O)CN1CCN(c2ccccc2F)CC1,inactive,–
COc1ccc(C(=O)N2CCC[C@@]3(CCN(Cc4ccc(C#N)cc4)C3)C2)cc1,10 µM (active),–
O=C(/C=C/c1ccc2c(c1)OCO2)NCCSCc1cccc(Cl)c1,–,18.2% [at 2.29 µM] (inactive)
O=C(NN1C(=O)c2ccccc2C1=O)C1CCCCC1,inactive,–
Cc1nn2c(C)nc3sc4c(c3c2nc1=O)CC(C)(C)OC4,inactive,–
C[N+](C)(C)CCCCCC[N+](C)(C)C,inactive,–
CC(=O)NN1C(=O)/C(=C\c2ccc(C)cc2)SC1=S,inactive,–
Cc1ccc2[nH]c3c(c2c1)CN(C(=O)CN1c2ccc(F)cc2CCC1C)CC3 (stereo not given),8.91 µM (active),–
COc1cccc(Cn2c(=O)c(-c3cccs3)nc3cncnc32)c1,5.01 µM (active),–
Nc1ccc(S(=O)(=O)Nc2cnc3ccccc3n2)cc1,–,-8.37% [at 11.4 µM] (inactive)
CN(C)c1ccc(-c2nc(NCCc3cnc[nH]3)c3ccccc3n2)cc1,2.51 µM (active),–
CCOC(=O)/C(=C/Nc1ccccc1)[N+](=O)[O-],inactive,–
COc1ccc(C2C(C(=O)c3ccco3)=C(O)C(=O)N2Cc2cccnc2)cc1OC (stereo not given),inactive,–
O=C(N/N=C/c1c(Nc2cccc(C(F)(F)F)c2)nc2ccccn2c1=O)c1ccccc1,inactive,–
CCn1c(=O)c2c(nc3n2CCS3)n(C)c1=O,inactive,–
